This note sets out measurements from PubChem BioAssay (EPA / NIEHS).

Where “and” joins values, the source holds several entries; their conditions need not be identical. Identical values can stand only once. Inconclusive results are not listed. Calls of active or inactive are those of the source. How the source made its calls: active means hit-call score of the fitted dose curve at least 0.9, where 1 is the maximum; inconclusive means response in the unintended direction; inactive means score below 0.9.

Usually AC50 stands for the midpoint of the concentration-response curve, whichever way the signal moves.

The first assay has as its system turtle Estrogen Receptor (ESR1), gene 101933533. In words: ATG_trERa_XSP1: Attagene TRANS-FACTORIAL Multi-Species (XSP1) HepG2 Assay for turtle Estrogen Receptor (ESR1) (AID 2283781). Put shortly:
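Activity was taken as gain of reporter transcript over DMSO controls. HepG2 cells carrying GAL4-UAS-driven reporters were exposed for 24 h before RNA was extracted and reporter sequences were measured by fluorescence after capillary separation.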
As to `CC1(C)C(C=C(Cl)Cl)C1C(=O)OCc1cccc(Oc2ccccc2)c1` (stereo not drawn), the call was inactive. Regarding `C#C[C@]1(O)CC[C@H]2[C@@H]3CCC4=CC(=O)CC[C@@H]4[C@H]3CC[C@@]21CC`, the AC50 was 327 nM (active) and 83.2 nM (active). Consider `C=CCOC(Cn1ccnc1)c1ccc(Cl)cc1Cl` (stereo not drawn), for which the AC50 was 26.7 µM (active). Regarding `Oc1ccc(C(c2ccc(O)cc2)C(Cl)(Cl)Cl)cc1`, the compound was classed as inactive. Take `CCCCC(CC)COC(=O)c1ccccc1C(=O)O` (stereo not drawn): the AC50 is 46 µM (active). As to `CC(=O)S[C@@H]1CC2=CC(=O)CC[C@]2(C)[C@H]2CC[C@@]3(C)[C@@H](CC[C@@]34CCC(=O)O4)[C@H]12`, the call was inactive. As for `CC(C)CCCCCCc1ccc(O)cc1`, the AC50 was 0.317 µM (active). Consider `CC(C)(c1ccc(O)cc1)c1ccc(O)cc1`, for which the AC50 is 0.195 µM (active).

`O=C(c1ccc(O)cc1O)c1ccc(O)cc1O`: the AC50 is 1.08 µM (active).

Tested on in the next assay: not listed separately
Description: ACEA_ER_AUC_viability: ACEA Biosciences xCELLigence Real-Time Cell Analysis on Estrogen Receptor Agonism for Viability (AID 2283782).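 Further: continuous compound exposure with impedance area under curve over 80 h; hit means loss of impedance signal meaning reduced cell growth or viability.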 Put shortly: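 T-47D; phenol red-free RPMI1640 + 10% CS-FBS; 8 conc., 1:4 serial, max 100 uM final, ≤0.5% DMSO; n = 2; continuous exposure; impedance monitored to 80 h post-dose; AUC vs DMSO.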
As for `CCOC(=O)NCCOc1ccc(Oc2ccccc2)cc1`, the AC50 is 95.3 µM (active). Turning to `c1ccc(Nc2ccccc2)cc1`, the compound was classed as inactive. For `CCC(C)OC(=O)N1CCCCC1CCO` (stereo not drawn), the result was inactive. Take `C=CCOC(Cn1ccnc1)c1ccc(Cl)cc1Cl` (stereo not drawn): the AC50 is 50 µM (active). Consider `Oc1ccc(C(c2ccc(O)cc2)C(Cl)(Cl)Cl)cc1`, for which the AC50 is 83.7 µM (active). In the case of `CSC(=O)c1cccc2nnsc12`, the call was inactive. As for `O=C(O)c1ccccc1`, the outcome was inactive.

Consider `O=C(Nc1ccc([N+](=O)[O-])cc1Cl)c1cc(Cl)ccc1O`, for which the AC50 is 2.89 µM (active). For the compound `O=C(O)C1(C(=O)Nc2ccc(Cl)cc2Cl)CC1`, the outcome was inactive. The same measure, in the same setting: the result for `COC(=O)c1ccc(I)cc1S(=O)(=O)NC(=O)Nc1nc(C)nc(OC)n1` reads “inactive”; that for `CCCCC(CC)COC(=O)c1ccccc1C(=O)O` (stereo not drawn), “inactive”. `CC(C)CCCCCCc1ccc(O)cc1`: the AC50 is 20.2 µM (active) and 21.5 µM (active) and 20.6 µM (active). As to `c1ccc2[nH]c(-c3cscn3)nc2c1`, the call was inactive. `CCCCCCC(C)OC(=O)COc1nc(F)c(Cl)c(N)c1Cl` (stereo not drawn): the AC50 is 14.3 µM (active).

As to `CN(C)C(=O)Nc1ccc(Cl)c(Cl)c1`, the result was inactive. For `CCCCOCCOCCOCc1cc2c(cc1CCC)OCO2`, the compound was called inactive. For `COc1c(Cl)ccc(Cl)c1C(=O)O`, the call was inactive. Consider `CCOC(=O)COc1cc(-n2ncc(C(F)(F)F)c(C)c2=O)c(F)cc1Cl`, for which the compound was classed as inactive. On to `COC(=O)CSc1cc(N=c2sc(=O)n3n2CCCC3)c(F)cc1Cl`, for which the call was inactive.
